{"source": "PubChem BioAssay (NCATS)", "assay_in_all_cases": "qHTS profiling for inhibitors of Plasmodium falciparum proliferation (AID 504749); further: nearly all actives have a fitted effect of over 60% in size; further: potency means the concentration at half of the fitted maximal effect", "details_in_all_cases": "P. falciparum in erythrocytes, SYBR Green DNA, 72 h; series mostly up to 28.7 µM", "key": {"[1]": {"tested_on": "CP260", "summary_of_the_method": "(§1)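 Quantitative HTS: compounds pinned into medium, infected erythrocytes added (0.3% parasitemia, 2.5% hematocrit), 72 h culture at 37 C under 5% CO2. Saponin/Triton lysis with SYBR Green I, overnight RT, then fluorescence read.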"}, "[2]": {"tested_on": "CP262", "summary_of_the_method": "as §1"}, "[3]": {"tested_on": "CP265", "summary_of_the_method": "as §1"}, "[4]": {"tested_on": "CP266", "summary_of_the_method": "as §1"}, "[5]": {"tested_on": "CP268", "summary_of_the_method": "as §1"}, "[6]": {"tested_on": "CP269", "summary_of_the_method": "as §1"}, "[7]": {"tested_on": "CP286", "summary_of_the_method": "as §1"}, "[8]": {"tested_on": "CP291", "summary_of_the_method": "as §1"}, "[9]": {"tested_on": "CP297", "summary_of_the_method": "as §1"}, "[10]": {"tested_on": "CP305", "summary_of_the_method": "as §1"}, "[11]": {"tested_on": "CP315", "summary_of_the_method": "as §1"}, "[12]": {"tested_on": "CP325", "summary_of_the_method": "as §1"}, "[13]": {"tested_on": "CP329", "summary_of_the_method": "as §1"}, "[14]": {"tested_on": "CP335", "summary_of_the_method": "as §1"}, "[15]": {"tested_on": "DFO2036", "summary_of_the_method": "as §1"}, "[16]": {"tested_on": "DIV14", "summary_of_the_method": "as §1"}, "[17]": {"tested_on": "DIV17", "summary_of_the_method": "as §1"}, "[18]": {"tested_on": "DIV30", "summary_of_the_method": "as §1"}, "[19]": {"tested_on": "Dd2", "summary_of_the_method": "as §1"}, "[20]": {"tested_on": "ECU", "summary_of_the_method": "as §1"}}, "note": "Results filed as inconclusive are left out. A call without a number means that no potency is given here. Active and inactive are the calls of the source. The call rests on the fitted dose curve; in most records, active means well fitted inhibition curve with a large enough effect; inconclusive means small, poorly fitted or top-dose-only effect; inactive means flat fitted curve, though single readings scatter."}
{"compound": "COc1cccc2c1C(=O)c1c(O)c3c(c(O)c1C2=O)C[C@@](O)(C(=O)CO)C[C@@H]3O[C@H]1C[C@H](N)[C@H](OC2CCCCO2)[C@H](C)O1", "note": "(stereo partly drawn)", "values": [{"measurement": "Potency", "setting": "[1]", "value": "2240 nM (active)"}, {"measurement": "Potency", "setting": "[2]", "value": "inactive"}, {"measurement": "Potency", "setting": "[3]", "value": "8910 nM (active)"}, {"measurement": "Potency", "setting": "[4]", "value": "7570 nM (active)"}, {"measurement": "Potency", "setting": "[5]", "value": "8490 nM (active)"}, {"measurement": "Potency", "setting": "[6]", "value": "5360 nM (active)"}, {"measurement": "Potency", "setting": "[7]", "value": "2000 nM (active)"}, {"measurement": "Potency", "setting": "[8]", "value": "6750 nM (active)"}, {"measurement": "Potency", "setting": "[9]", "value": "6750 nM (active)"}, {"measurement": "Potency", "setting": "[10]", "value": "6010 nM (active)"}, {"measurement": "Potency", "setting": "[11]", "value": "16900 nM (active)"}, {"measurement": "Potency", "setting": "[12]", "value": "7570 nM (active)"}, {"measurement": "Potency", "setting": "[13]", "value": "6750 nM (active)"}, {"measurement": "Potency", "setting": "[14]", "value": "3010 nM (active)"}, {"measurement": "Potency", "setting": "[15]", "value": "3550 nM (active)"}, {"measurement": "Potency", "setting": "[16]", "value": "3790 nM (active)"}, {"measurement": "Potency", "setting": "[17]", "value": "2390 nM (active)"}, {"measurement": "Potency", "setting": "[18]", "value": "6750 nM (active)"}, {"measurement": "Potency", "setting": "[19]", "value": "2000 nM (active)"}, {"measurement": "Potency", "setting": "[20]", "value": "2000 nM (active)"}]}
{"compound": "CCC(C(=O)O)C1CCC(C)C(C(C)C(O)C(C)C(=O)C(CC)C2OC3(C=CC(O)[C@@]4(CC[C@](C)(C5CC[C@@](O)(CC)C(C)O5)O4)O3)C(C)CC2C)O1", "note": "(stereo partly drawn)", "values": [{"measurement": "Potency", "setting": "[1]", "value": "631 nM (active)"}, {"measurement": "Potency", "setting": "[2]", "value": "849 nM (active)"}, {"measurement": "Potency", "setting": "[3]", "value": "1260 nM (active)"}, {"measurement": "Potency", "setting": "[4]", "value": "1350 nM (active)"}, {"measurement": "Potency", "setting": "[5]", "value": "1070 nM (active)"}, {"measurement": "Potency", "setting": "[6]", "value": "675 nM (active)"}, {"measurement": "Potency", "setting": "[7]", "value": "794 nM (active)"}, {"measurement": "Potency", "setting": "[8]", "value": "675 nM (active)"}, {"measurement": "Potency", "setting": "[9]", "value": "757 nM (active)"}, {"measurement": "Potency", "setting": "[10]", "value": "675 nM (active)"}, {"measurement": "Potency", "setting": "[11]", "value": "478 nM (active)"}, {"measurement": "Potency", "setting": "[12]", "value": "849 nM (active)"}, {"measurement": "Potency", "setting": "[13]", "value": "601 nM (active)"}, {"measurement": "Potency", "setting": "[14]", "value": "379 nM (active)"}, {"measurement": "Potency", "setting": "[15]", "value": "794 nM (active)"}, {"measurement": "Potency", "setting": "[17]", "value": "601 nM (active)"}, {"measurement": "Potency", "setting": "[18]", "value": "478 nM (active)"}, {"measurement": "Potency", "setting": "[19]", "value": "891 nM (active)"}, {"measurement": "Potency", "setting": "[20]", "value": "1580 nM (active)"}]}
{"compound": "OCC(O)C(O)C(O)CO", "note": "(stereo not drawn)", "values": [{"measurement": "Potency", "setting": "[1]", "value": "inactive"}, {"measurement": "Potency", "setting": "[2]", "value": "inactive"}, {"measurement": "Potency", "setting": "[3]", "value": "inactive"}, {"measurement": "Potency", "setting": "[4]", "value": "inactive"}, {"measurement": "Potency", "setting": "[5]", "value": "inactive"}, {"measurement": "Potency", "setting": "[6]", "value": "inactive"}, {"measurement": "Potency", "setting": "[7]", "value": "inactive"}, {"measurement": "Potency", "setting": "[8]", "value": "inactive"}, {"measurement": "Potency", "setting": "[9]", "value": "inactive"}, {"measurement": "Potency", "setting": "[10]", "value": "inactive"}, {"measurement": "Potency", "setting": "[11]", "value": "inactive"}, {"measurement": "Potency", "setting": "[12]", "value": "inactive"}, {"measurement": "Potency", "setting": "[13]", "value": "inactive"}, {"measurement": "Potency", "setting": "[14]", "value": "inactive"}, {"measurement": "Potency", "setting": "[15]", "value": "inactive"}, {"measurement": "Potency", "setting": "[16]", "value": "inactive"}, {"measurement": "Potency", "setting": "[17]", "value": "inactive"}, {"measurement": "Potency", "setting": "[18]", "value": "inactive"}, {"measurement": "Potency", "setting": "[19]", "value": "inactive"}, {"measurement": "Potency", "setting": "[20]", "value": "inactive"}]}
{"compound": "COc1ccc2c(c1OC)C(=O)OC2[C@H]1c2c(cc3c(c2OC)OCO3)CCN1C", "note": "(stereo partly drawn)", "values": [{"measurement": "Potency", "setting": "[1]", "value": "inactive"}, {"measurement": "Potency", "setting": "[2]", "value": "inactive"}, {"measurement": "Potency", "setting": "[3]", "value": "inactive"}, {"measurement": "Potency", "setting": "[4]", "value": "inactive"}, {"measurement": "Potency", "setting": "[5]", "value": "inactive"}, {"measurement": "Potency", "setting": "[6]", "value": "inactive"}, {"measurement": "Potency", "setting": "[7]", "value": "inactive"}, {"measurement": "Potency", "setting": "[8]", "value": "inactive"}, {"measurement": "Potency", "setting": "[9]", "value": "inactive"}, {"measurement": "Potency", "setting": "[10]", "value": "inactive"}, {"measurement": "Potency", "setting": "[11]", "value": "inactive"}, {"measurement": "Potency", "setting": "[12]", "value": "inactive"}, {"measurement": "Potency", "setting": "[13]", "value": "inactive"}, {"measurement": "Potency", "setting": "[14]", "value": "inactive"}, {"measurement": "Potency", "setting": "[15]", "value": "inactive"}, {"measurement": "Potency", "setting": "[16]", "value": "inactive"}, {"measurement": "Potency", "setting": "[17]", "value": "inactive"}, {"measurement": "Potency", "setting": "[18]", "value": "inactive"}, {"measurement": "Potency", "setting": "[19]", "value": "inactive"}, {"measurement": "Potency", "setting": "[20]", "value": "inactive"}]}
{"compound": "Nc1nc2c(c(=O)[nH]1)N(C=O)[C@H](CNc1ccc(C(=O)N[C@@H](CCC(=O)O)C(=O)O)cc1)CN2", "values": [{"measurement": "Potency", "setting": "[1]", "value": "inactive"}, {"measurement": "Potency", "setting": "[2]", "value": "inactive"}, {"measurement": "Potency", "setting": "[3]", "value": "inactive"}, {"measurement": "Potency", "setting": "[4]", "value": "inactive"}, {"measurement": "Potency", "setting": "[5]", "value": "inactive"}, {"measurement": "Potency", "setting": "[6]", "value": "inactive"}, {"measurement": "Potency", "setting": "[7]", "value": "inactive"}, {"measurement": "Potency", "setting": "[9]", "value": "inactive"}, {"measurement": "Potency", "setting": "[10]", "value": "inactive"}, {"measurement": "Potency", "setting": "[11]", "value": "inactive"}, {"measurement": "Potency", "setting": "[12]", "value": "inactive"}, {"measurement": "Potency", "setting": "[13]", "value": "inactive"}, {"measurement": "Potency", "setting": "[14]", "value": "inactive"}, {"measurement": "Potency", "setting": "[15]", "value": "inactive"}, {"measurement": "Potency", "setting": "[16]", "value": "inactive"}, {"measurement": "Potency", "setting": "[17]", "value": "inactive"}, {"measurement": "Potency", "setting": "[18]", "value": "inactive"}, {"measurement": "Potency", "setting": "[19]", "value": "inactive"}, {"measurement": "Potency", "setting": "[20]", "value": "inactive"}]}
{"compound": "CCCCCCCCCCCC(CC1OC(=O)C1CCCCCC)OC(=O)C(CC(C)C)NC=O", "note": "(stereo not drawn)", "values": [{"measurement": "Potency", "setting": "[1]", "value": "794 nM (active)"}, {"measurement": "Potency", "setting": "[2]", "value": "inactive"}, {"measurement": "Potency", "setting": "[3]", "value": "631 nM (active)"}, {"measurement": "Potency", "setting": "[4]", "value": "inactive"}, {"measurement": "Potency", "setting": "[7]", "value": "1000 nM (active)"}, {"measurement": "Potency", "setting": "[11]", "value": "inactive"}, {"measurement": "Potency", "setting": "[14]", "value": "675 nM (active)"}, {"measurement": "Potency", "setting": "[15]", "value": "501 nM (active)"}, {"measurement": "Potency", "setting": "[19]", "value": "794 nM (active)"}, {"measurement": "Potency", "setting": "[20]", "value": "398 nM (active)"}]}
{"compound": "COc1ccc([C@@H]2CNC(=O)C2)cc1OC1CCCC1", "values": [{"measurement": "Potency", "setting": "[1]", "value": "inactive"}, {"measurement": "Potency", "setting": "[2]", "value": "inactive"}, {"measurement": "Potency", "setting": "[3]", "value": "inactive"}, {"measurement": "Potency", "setting": "[4]", "value": "inactive"}, {"measurement": "Potency", "setting": "[5]", "value": "inactive"}, {"measurement": "Potency", "setting": "[6]", "value": "inactive"}, {"measurement": "Potency", "setting": "[7]", "value": "inactive"}, {"measurement": "Potency", "setting": "[8]", "value": "inactive"}, {"measurement": "Potency", "setting": "[9]", "value": "inactive"}, {"measurement": "Potency", "setting": "[10]", "value": "inactive"}, {"measurement": "Potency", "setting": "[11]", "value": "inactive"}, {"measurement": "Potency", "setting": "[12]", "value": "inactive"}, {"measurement": "Potency", "setting": "[13]", "value": "inactive"}, {"measurement": "Potency", "setting": "[14]", "value": "inactive"}, {"measurement": "Potency", "setting": "[15]", "value": "inactive"}, {"measurement": "Potency", "setting": "[16]", "value": "inactive"}, {"measurement": "Potency", "setting": "[17]", "value": "inactive"}, {"measurement": "Potency", "setting": "[18]", "value": "inactive"}, {"measurement": "Potency", "setting": "[19]", "value": "inactive"}, {"measurement": "Potency", "setting": "[20]", "value": "inactive"}]}
